# Data taken from the supplement of paper PMC7156485.
# ± gives the standard deviation of the averaged measurements.
# System: TDF
# Experiment: cell number relative to DMSO (% of DMSO); higher = more cells (less growth inhibition / toxicity)
# Conditions: concentration: 10 µM; 24 h
# In short: (§1)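 For HCC1569 and TDF cells, compounds at 10 µM were applied for 24 h at 37 °C in triplicate in 384-well plates. Cells were fixed in 3.7% formaldehyde, stained for H1.0 and with DAPI, and imaged at ×10 over six fields per well. The endpoint, H1.0 nuclear intensity or cell number, is shown as percent of the plate control using the median of replicates. Positional effects were smoothed for HCC1569 only.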
# 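Throughout, for H1.0 immunofluorescence intensity relative to DMSO: TDF is a line of transformed human dermal fibroblasts of mesenchymal origin.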
# 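Throughout, for cell number relative to DMSO: TDF denotes transformed human dermal fibroblasts of mesenchymal origin.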
row,SMILES,cell number
1,COc1cc(-c2ccc(=O)[nH]n2)ccc1OC(F)F [Zardaverine],107 ± 9.4
2,CC(C)Cc1ccc(C(C)C(=O)NO)cc1 (stereo not drawn) [Ibuproxam],101
3,NCCCS(=O)(=O)[O-].[Na+] [3-Amino-1-propanesulfonic acid sodium],99.3
4,CC(=O)Nc1nnc(S(N)(=O)=O)s1 [Acetazolamide],106
5,CCCCCCCCCCCCCCCCOCC(CO)OC(C)=O (stereo not drawn) [1-Hexadecyl-2-O-acetyl-glycerol],99.8
6,Cl.NCCNC(=O)c1ccc(Cl)cc1 [Ro 16-6491 hydrochloride],102
7,CC[C@@]1(O)C(=O)OCc2c1cc1n(c2=O)Cc2cc3c(CN(C)C)c(O)ccc3nc2-1,26.3
8,NC1CONC1=O [L-Cycloserine],102 ± 2.1
9,NCCCC(O)(P(=O)([O-])O)P(=O)(O)O [Alendronate],102
10,CCCCCCCCCCCCCCC(F)C(=O)O (stereo not drawn) [2-Fluoropalmitic acid],102

# System: TDF
# Experiment: H1.0 immunofluorescence intensity relative to DMSO (% of DMSO); higher = stronger H1.0 induction, active = 120 or more
# Conditions: concentration: 10 µM; 24 h
# In short: as §1
row,SMILES,H1.0 immunofluorescence intensity
1,CCS(=O)(=O)CCn1c([N+](=O)[O-])cnc1C [Tinidazole],102 (inactive)
2,CCCC1OC2CC3C4CCC5=CC(=O)C=CC5(C)C4C(O)CC3(C)C2(C(=O)CO)O1 (stereo not drawn) [Budesonide],82 (inactive)
3,NC(=O)c1cccc(-c2cc(Nc3ccc(OC(F)(F)F)cc3)ncn2)c1 [Bcr-abl Inhibitor],98.5 (inactive)
4,CCOC(=O)c1c(C)[nH]c(C=C2C(=O)Nc3ccccc32)c1C [VEGF Receptor 2 Kinase Inhibitor I],94.2 (inactive)
5,"O=c1ccc2ccc(O)c(O)c2o1 [7,8-dihydroxy-2H-chromen-2-one]",96.2 (inactive)
6,CN1CCN(C2=Nc3ccccc3Oc3ccc(Cl)cc32)CC1.O=C(O)CCC(=O)O [Loxapine succinate],95.8 (inactive)
7,CC(C)NCC(O)COc1ccc(CC(N)=O)cc1 (stereo not drawn) [R(+)-Atenolol],90.9 (inactive)
8,CN(C)CCC(c1ccc(Br)cc1)c1ccccn1.O=C(O)C=CC(=O)O (racemic),97.9 (inactive)
9,N=C(N)c1ccc(OCCCCCOc2ccc(C(=N)N)cc2)cc1 [Pentamidine],92.3 (inactive)
10,O=C(O)CCCC=CCC1C(O)CC(O)C1C=CC(O)COc1cccc(Cl)c1.[Na] (stereo not drawn),96.8 (inactive)
11,"O=C(OC12CC3CC(CC(C3)C1)C2)c1ccc(NCc2cc(O)ccc2O)cc1 [1-adamantyl 4-[(2,5-dihydroxybenzyl)amino]benzoate]",120 (inactive)
12,CON=C(C(=O)NC1C(=O)N2C(C(=O)[O-])=C(CSc3nc(=O)c([O-])nn3C)CSC12)c1csc(N)n1.[Na+].[Na+] (stereo not drawn) [Ceftriaxone sodium],99.3 (inactive)
13,CC(=O)OC12COC1CC(O)C1(C)C(=O)C(O)C3=C(C)C(OC(=O)C(O)C(NC(=O)OC(C)(C)C)c4ccccc4)CC(O)(C(OC(=O)c4ccccc4)C21)C3(C)C (stereo not drawn) [Docetaxil],147 (active)
14,CCCCCCCCCCCCCCCCCCCCC(=O)O [Heneicosanoic acid],98.5 (inactive)
15,CCCCCCCCCC(=O)O [Decanoic acid],100 (inactive)
16,Cc1cnc(Nc2ccc(OCCN3CCCC3)cc2)nc1Nc1cccc(S(=O)(=O)NC(C)(C)C)c1,116 (inactive)
17,COc1ccc(Cl)cc1NC(=O)Nc1cc(C)nc2ccccc12 [IGF-1R Inhibitor II],98.8 (inactive)
18,Cc1cc2c(s1)=Nc1ccccc1NC=2N1CCN(C)CC1 [Olanzapine],92.2 (inactive)
19,CCOC(=O)c1cnc2c(cnn2CC)c1NN=C(C)C.Cl [Etazolate hydrochloride],86.8 (inactive)
20,CCN(CC)CCOCCOC(=O)C1(c2ccccc2)CCCC1.O=C(O)CC(O)(CC(=O)O)C(=O)O [Carbetapentane citrate],107 (inactive)
21,CC(=O)NCCOC(=O)[C@H](Oc1cccc(C(F)(F)F)c1)c1ccc(Cl)cc1,95.3 (inactive)
22,OCC1OC(n2cnc3c(NC4CCCCC4)ncnc32)C(O)C1O (stereo not drawn) [N6-Cyclohexyladenosine],97.9 (inactive)
23,C[Se]CCC(N)C(=O)O (stereo not drawn) [Selenomethionine],104 (inactive)
